Results on 46 compounds are retold here after PubChem BioAssay AID2685 (National Center for Advancing Translational Sciences (NCATS), 2010).

Molecules are shown by their SMILES. Among all 320,000 compounds or so, about 2,100 (0.66%) were called active. About 53% were inconclusive and are not listed. Calls follow the shape of the dose curve; as a rule, active = well fitted inhibition curve with a large enough effect in the signal ratio, with a control signal flat (not every such curve was filed as active); inconclusive = small, poorly fitted or top-dose-only effect, or effect the other way, or a change in a side signal; inactive = flat fitted curve, though single readings scatter; the % refers to the signal ratio. The full list was thinned out, with actives kept by preference.
Potency is read from the fitted curve at half-maximal effect.

The test in a line: qHTS Assay for Lipid Storage Modulators in Drosophila S3 Cells.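 As to cell number change: cells counted by Cell Tracker Red CMTPX staining in the red channel.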 As to lipid storage change, negative = inhibition: % is scaled to controls: 0 for no effect and ±100 for the full control effect. The conditions noted are these: BODIPY lipid droplet fluorescence, 18-24 h, cells fed with added oleic acid; cell number change: measured here: cell count max response; series mostly up to 46.1 µM; lipid storage change, negative = inhibition: at the top concentration. In outline:
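Drosophila S3 cells got compounds at several concentrations plus oleic acid (400 uM solution). Laser-scanning cytometry with 488 nm excitation read lipid droplets at 500-530 nm and cells at 575-640 nm. Percent activity was relative to 20 uM Triacsin C.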
With `CCOC(=O)C(=O)NNc1ccc(Cl)cc1`, the “lipid storage change, negative = inhibition” value was 7.67% (inactive) and the cell number change is 0.213%.

For `C[C@H](NC(=O)c1nc[nH]c1C(=O)N[C@@H](Cc1ccccc1)C(=O)OC(C)(C)C)C(=O)OCc1ccccc1`, the Potency is 14.6 µM (active) and the cell number change was 26.3%.

With `COc1cc(OC)c(/C=N/NC(=O)Cn2nc([N+](=O)[O-])cc2C)c(OC)c1`, the “lipid storage change, negative = inhibition” value was 8.36% (inactive).

For `COc1cccc(NC(=S)NCc2cccnc2)c1`, the compound was called inactive.

For the compound `Cc1ccc(-n2c(C)cc(/C=N/NC(=O)c3ccncc3)c2C)c(C)c1`, the Potency is 18.4 µM (active) and the cell number change is -26.9%.

For the compound `CCN1c2ccccc2S(=O)(=O)c2ccccc21`, the Potency is 1.84 µM (active) and the cell number change is -15.5%.

Regarding `COc1ccc(OC)c(CCNC(=O)Cn2cccc2C(=O)c2ccccc2)c1`, the outcome was inactive.

On to `Cc1ccc(S(=O)(=O)N(C)C)cc1NC(=O)COC(=O)c1ccc2c(c1)OCCO2`, for which the “lipid storage change, negative = inhibition” value is -4.06% (inactive) and the cell number change amounted to -1.35%.

Regarding `CCc1ccc(S(=O)(=O)N(C(=O)c2ccncc2)c2ccc(OC(=O)c3ccncc3)cc2)cc1`, the Potency is 18.4 µM (active) and the cell number change was -8%.

As to `CCCN(C(=O)/C=C/c1nc2ccccc2s1)C1CCS(=O)(=O)C1` (stereo not given), the “lipid storage change, negative = inhibition” value was -2.18% (inactive) and the cell number change amounted to 10.5%.

On to `Cc1ncoc1C(=O)N1CCCC(C(=O)c2cccc3ccccc23)C1` (stereo not given), for which the outcome was inactive and the cell number change was 6.72%.

On to `COc1ccc(CNC(=O)CN(Cc2ccc(Cl)cc2)S(C)(=O)=O)cc1`, for which the “lipid storage change, negative = inhibition” value was 6.59% (inactive) and the cell number change was 15.2%.

With `Cn1nnnc1SCC(=O)Nc1ccccc1Br`, the “lipid storage change, negative = inhibition” value was -11.7% (inactive) and the cell number change is -3.35%.

Regarding `O=C(c1ccccc1)c1nc2c(n1O)CCCCC2`, the compound was called inactive.

Take `Cc1cc(C)c(S(=O)(=O)N2CCN(C(=O)N(C)C)CC2)c(C)c1`: the call was inactive and the cell number change is -11%.

Consider `COc1ccc(NC(=O)c2cccs2)cc1`, for which the “lipid storage change, negative = inhibition” value was 0.392% (inactive) and the cell number change was -1.91%.

As for `CC(C)(C)c1cc(C(=O)NNc2ccc(OC(F)(F)F)cc2)n(Cc2ccccc2)n1`, the “lipid storage change, negative = inhibition” value was 4.79% (inactive) and the cell number change is 8.19%.

With `Cc1ccc2sc(NC(=O)CN3C(=O)c4ccccc4C3=O)nc2c1C`, the “lipid storage change, negative = inhibition” value was 19.1% (inactive) and the cell number change was -0.832%.

`c1ccc(-n2cc(CN3CCC(N4CCOCC4)CC3)c(-c3ccc4c(c3)OCO4)n2)cc1`: the “lipid storage change, negative = inhibition” value is 13.6% (inactive) and the cell number change is 13.9%.

Take `CCCCn1c(=O)[nH]c(=O)c2c1nc(-c1ccc(OC)c(Br)c1)n2CC(C)C`: the Potency is 0.326 µM (active) and the cell number change was 9.66%.

Regarding `CC(=O)Nc1ccc(S(=O)(=O)NCC(=O)OCC(=O)N2CCCc3ccccc32)cc1`, the result was inactive and the cell number change came to -6.74%.

With `O=C(NCCOc1ccccc1)C1CCCN1C(=O)c1cccs1` (stereo not given), the “lipid storage change, negative = inhibition” value is -2.36% (inactive) and the cell number change was -1.16%.

As to `O=C(Nc1nc2ccccc2[nH]1)c1cccc([N+](=O)[O-])c1`, the “lipid storage change, negative = inhibition” value is 5.31% (inactive) and the cell number change was -8.28%.

For `COc1ccc(C(=O)O)cc1S(=O)(=O)Nc1cccc(C(F)(F)F)c1`, the Potency is 29.1 µM (active) and the cell number change was -15.9%.

For `Cc1cc(NC(=O)COC(=O)c2ccccc2[N+](=O)[O-])no1`, the “lipid storage change, negative = inhibition” value was 11.3% (inactive) and the cell number change was -0.913%.

Take `CCCC1(C(=O)OC)NC(c2ccco2)C2C(=O)N(c3ccc(C)cc3)C(=O)C21` (stereo not given): the “lipid storage change, negative = inhibition” value is 0.487% (inactive) and the cell number change is 3.89%.

For `CC(C)OP(=O)(OC(C)C)C(Nc1ccc(C(=O)O)cc1)c1ccccc1` (stereo not given), the “lipid storage change, negative = inhibition” value was -19.3% (inactive) and the cell number change was -10.6%.

As to `CCCn1c(N)c(N(CCOC)C(=O)/C=C/c2ccc(C(=O)OC)cc2)c(=O)[nH]c1=O`, the result was inactive and the cell number change was -4.64%.

As to `Cc1cc(C)cc(C(=O)Nc2cc3c4c(c2)CC(=O)N4CCC3)c1`, the cell number change came out at -11.8% and the lipid storage change, negative = inhibition was -15.8% [at 0.0737 µM] (inactive).

As for `CCCOc1cccc(C2/C(=C(\O)c3ccc4c(c3)OCCO4)C(=O)C(=O)N2CCCn2ccnc2)c1` (stereo not given), the outcome was inactive and the cell number change was -8.73%.

On to `O=C(CN1CCN(c2ccc(O)cc2)CC1)Nc1cc(S(=O)(=O)N2CCCC2)ccc1Cl`, for which the “lipid storage change, negative = inhibition” value is 4.5% (inactive) and the cell number change came to -1.92%.

For `CCN(CC)CCNC(=O)c1cn(CC)c2cc(N3CCN(C(=O)c4ccco4)CC3)c(F)cc2c1=O`, the “lipid storage change, negative = inhibition” value is -9.28% (inactive) and the cell number change is 3.39%.

With `COc1ccccc1C1=Nn2c(COc3ccccc3)nnc2SC1`, the “lipid storage change, negative = inhibition” value is 8.35% (inactive) and the cell number change is 23.6%.

Turning to `O=C(Nc1ccccc1)c1ccc(CN2CCc3ccccc3C2)cc1`, the “lipid storage change, negative = inhibition” value is -0.669% (inactive) and the cell number change is 7.26%.

As to `CCc1ccc(NC(=O)C2=CC(c3ccc(OC)cc3)=NS(=O)(=O)N2C)cc1`, the Potency is 10.3 µM (active) and the cell number change was -11.3%.

Take `Cc1ccc(C(=O)c2nc(C(=O)NCCO)nc3ccccc23)cc1`: the compound was called inactive and the cell number change was 10.6%.

In the case of `CC(C)(C)NC(=O)/C=C/c1cccc(C(F)(F)F)c1`, the “lipid storage change, negative = inhibition” value is 23.9% (inactive) and the cell number change worked out at -3.06%.

On to `CCc1c(C)sc(NC(=S)N2CCN(C(=O)C3CCCO3)CC2)c1C(=O)OC` (stereo not given), for which the result was inactive.

Take `COc1ccc(CNC(=O)[C@H](C)NC(=O)C2CCN(S(=O)(=O)c3ccc(F)cc3)CC2)cc1`: the Potency was 18.4 µM (active) and the cell number change is 3.44%.

For `O=S(=O)(NCC(c1ccccc1)N1CCC(O)CC1)c1ccc(Cl)cc1` (stereo not given), the compound was called inactive.

On to `CCCC(O)(CCC)C(=O)NN(C(=O)CCl)c1cccc(C)c1`, for which the Potency was 20.6 µM (active) and the cell number change was -4.84%.

For the compound `Cc1ccc(S(=O)(=O)CCN2CCN(c3ccccn3)CC2)cc1`, the “lipid storage change, negative = inhibition” value is 11.2% (inactive) and the cell number change stood at 3.2%.

As for `CCc1nc2nc(C)c(NS(=O)(=O)c3ccc(C4CCCCC4)cc3)c(=O)n2[nH]1`, the result was inactive.

Turning to `CCN1CCN(c2cc(C)nc(-c3ccccc3O)n2)CC1`, the “lipid storage change, negative = inhibition” value is 8.28% (inactive) and the cell number change turned out to be 0.893%.

As to `Cc1csc(NC(=O)c2ccc(Cn3nc(C)c(Br)c3C)o2)n1`, the Potency was 7.31 µM (active) and the cell number change was -7.94%.

Take `CCCS(=O)(=O)c1nc(S(=O)(=O)c2ccc(C)cc2)c(N2CCC3(CC2)OCCO3)s1`: the “lipid storage change, negative = inhibition” value is 17.8% (inactive) and the cell number change was -26.8%.
